# Reference: ChEMBL document CHEMBL4808148, “HDAC6 screening dataset using tau-based substrate in an enzymatic assay yields selective inhibitors and activators” (2021)
# Screen size: about 5,600 compounds; about 390 (7%) showed an effect of 50% or more. The entries come from a sample that favours strong results as a whole. Non-standard residues stand in square brackets, D forms with d. Residues, ends and D or L forms follow the SMILES beside them. αMeP = C[C@@]1(C(=O)O)CCCN1
# Legend:
# [1] = molecular target: T1, Protein deacetylase HDAC6 (Homo sapiens) (UniProt Q9UBN7); conditions: at 10 µM
# T1 sequence (whole entry): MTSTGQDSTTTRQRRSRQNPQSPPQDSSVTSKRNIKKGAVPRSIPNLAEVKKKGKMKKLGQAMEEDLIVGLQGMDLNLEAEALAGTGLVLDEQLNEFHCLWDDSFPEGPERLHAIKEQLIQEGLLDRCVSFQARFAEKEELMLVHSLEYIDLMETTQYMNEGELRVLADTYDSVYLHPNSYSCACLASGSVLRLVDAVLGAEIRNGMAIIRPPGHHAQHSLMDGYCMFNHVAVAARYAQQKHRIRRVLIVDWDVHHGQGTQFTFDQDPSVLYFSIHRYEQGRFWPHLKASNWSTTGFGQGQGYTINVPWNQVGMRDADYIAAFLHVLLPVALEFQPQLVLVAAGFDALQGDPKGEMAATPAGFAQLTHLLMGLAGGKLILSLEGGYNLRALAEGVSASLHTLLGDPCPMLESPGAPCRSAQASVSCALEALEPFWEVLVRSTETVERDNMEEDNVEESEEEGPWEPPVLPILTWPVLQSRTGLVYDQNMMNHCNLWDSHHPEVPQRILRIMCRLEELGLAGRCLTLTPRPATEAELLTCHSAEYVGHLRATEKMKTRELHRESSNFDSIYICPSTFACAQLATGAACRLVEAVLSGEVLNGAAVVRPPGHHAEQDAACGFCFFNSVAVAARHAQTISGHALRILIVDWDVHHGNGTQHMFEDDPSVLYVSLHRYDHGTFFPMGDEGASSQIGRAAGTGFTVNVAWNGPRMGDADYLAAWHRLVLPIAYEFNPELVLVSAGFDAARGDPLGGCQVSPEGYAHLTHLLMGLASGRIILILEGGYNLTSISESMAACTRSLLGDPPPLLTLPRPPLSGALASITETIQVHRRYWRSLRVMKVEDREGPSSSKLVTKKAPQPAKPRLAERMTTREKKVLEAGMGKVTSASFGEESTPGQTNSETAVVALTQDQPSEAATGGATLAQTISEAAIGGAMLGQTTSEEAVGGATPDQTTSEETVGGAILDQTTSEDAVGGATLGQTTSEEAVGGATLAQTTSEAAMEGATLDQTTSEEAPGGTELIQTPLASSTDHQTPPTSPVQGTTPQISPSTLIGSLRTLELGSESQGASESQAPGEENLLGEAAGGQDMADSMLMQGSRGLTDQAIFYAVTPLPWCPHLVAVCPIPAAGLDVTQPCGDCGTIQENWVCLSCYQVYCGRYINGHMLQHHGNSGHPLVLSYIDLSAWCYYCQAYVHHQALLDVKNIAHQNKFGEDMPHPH
# [2] = molecular target: Protein deacetylase HDAC6 (Homo sapiens) (UniProt Q9UBN7); conditions: at 10 µM; remark: listed apart in the source
Molecule,inhibition [1] [%],inhibition [2] [%]
O=C(CN1CCN(Cc2ccc3c(c2)OCO3)CC1)N1c2ccccc2Sc2ccccc21,8.76,
OCCN1CCN(CC/C=C2/c3ccccc3Sc3ccc(Cl)cc32)CC1,89.6,
COc1ccccc1C(=O)Nc1cccc(NC(=O)c2cccc(C)c2)c1,63.7,
O=c1cc(N2CCOCC2)oc2c(-c3ccccc3)cccc12,1.23,
Nc1ccc(F)cc1NC(=O)c1ccc(CNC(=O)/C=C/c2cccnc2)cc1,-6.65,
C=CC(=O)Nc1cccc(Oc2nc(Nc3ccc(N4CCN(C)CC4)cc3)nc3ccsc23)c1,14.3,
C=CC(=O)c1ccc2ccccc2c1,20.7,
O=C(O)CCc1c[nH]c2ccccc12,6.28,
COC(=O)Nc1nc2cc(SC(C)C)ccc2[nH]1,79.4,
CC(CN(C)C)CN1c2ccccc2Sc2ccccc21 (centres undefined),30.9,
Cc1cc(=O)oc2cc(O)ccc12,35.6,
CC[C@H]1OC(=O)[C@@](C)(F)C(=O)[C@H](C)[C@@H](O[C@@H]2O[C@H](C)C[C@H](N(C)C)[C@H]2O)[C@](C)(OC)C[C@@H](C)C(=O)[C@H](C)[C@H]2N(CCCCn3cc(-c4cccc(N)c4)nn3)C(=O)O[C@]12C,17.2,
CCCn1c(=O)[nH]c2nc(-c3ccc(S(=O)(=O)N4CCN(c5ccc(Cl)cc5)CC4)cc3)[nH]c2c1=O,3.66,
Cc1c(Cl)cccc1Nc1ccccc1C(=O)O,32.3,
CC(C)Oc1ccc2c(=O)c3cc(C(=O)O)ccc3oc2c1,87.4,
C/C(=C\CNc1ncnc2[nH]cnc12)CO,5.74,
COc1cc(C(=O)NCc2ccc(OCCN(C)C)cc2)cc(OC)c1OC,6.33,
CCOc1ccccc1C(=O)O,0.84,
CN1CCCN=C1/C=C/c1cccs1,82.3,
Cc1cc(OI)c(C(C)C)cc1-c1cc(C(C)C)c(OI)cc1C,7.55,
CC1OC1P(=O)(O)O (centres undefined),-9.26,
C[C@@]1(C(=O)N[C@@H](CCC(=O)O)C(=O)O)CCCN1C(=O)CN (H-Gly-[αMeP]-Glu-OH),-8.16,
CN1CCN2c3c(cccc31)[C@@H]1CN(CCCC(=O)c3ccc(F)cc3)CC[C@@H]12,-3.09,
COc1ccncc1C(=O)NC(=O)Nc1ccc(-c2ccccc2)c(C(F)(F)F)c1,9.55,
COc1cc(CCc2cc(NC(=O)c3ccc(N4C[C@@H](C)N[C@@H](C)C4)cc3)n[nH]2)cc(OC)c1,2.96,
O=C(c1c(O)nc2cc(Cl)ccc2c1O)C1CC1,-2.41,

Molecule,inhibition [1] [%],inhibition [2] [%]
CCOc1ccc(-n2c(C(C)N(Cc3cccnc3)C(=O)Cc3ccc(OC(F)(F)F)cc3)nc3ncccc3c2=O)cc1 (racemic),6.86,
COc1cc(C(=O)NS(=O)(=O)c2ccccc2C)ccc1Cc1cn(C)c2ccc(NC(=O)OC3CCCC3)cc12,73.7,
NCC(O)(CS(=O)(=O)O)c1ccc(Cl)cc1 (centres undefined),-2.67,
COc1ccc2nc3[nH]nc(C)c3c(NCCOCCO)c2c1,0.89,
O=C(Nc1ccc([N+](=O)[O-])cc1O)Nc1ccccc1Br,101,
COc1cc(N2CCC(O)CC2)ccc1Nc1cc(Nc2ccccc2S(=O)(=O)C(C)C)c2cc[nH]c2n1,12.8,
CC1(C)Oc2ccc(C#N)cc2[C@@H](OC2=CC(=O)CC2)[C@@H]1O,3.84,
CCOC(=O)C1CSC(Cc2ccc(OCc3ccc([N+](=O)[O-])cc3)cc2)N1 (centres undefined),13.2,
COc1ccc(-c2cc(=O)c3c(OC)c(OC)c(OC)c(OC)c3o2)cc1,44.4,
CCOc1cccc(NC(=O)c2ccc(N3CCCC3)c(C(F)(F)F)c2)c1,69.4,
N#Cc1cnc2cnc(NCc3cccnc3)cc2c1Nc1ccc(F)c(Cl)c1,-0.05,
c1ccc(N2CCN(CCCOc3ccc4c(c3)OCO4)CC2)cc1,8.38,
CCn1c2ccccc2c2cc(CNC)ccc21,-7.52,
CCN(CC)CCNC(=O)c1c(C)[nH]c(/C=C2\C(=O)Nc3ccc(F)cc32)c1C,16.3,
O=C(/C=C/c1c(C(=O)O)[nH]c2cc(Cl)cc(Cl)c12)Nc1ccccc1,27.4,
O=C(O)C(O)Cc1ccc(O)c(O)c1 (centres undefined),15.4,
Cc1cc(CC(C)CC(C)(C)C)n(O)c(=O)c1 (centres undefined),-5.15,
NS(=O)(=O)c1ccc(S(=O)(=O)Nc2cccc3c(Cl)c[nH]c23)cc1,-6.04,
Oc1cccc(-c2c3nc(c(-c4cccc(O)c4)c4ccc([nH]4)c(-c4cccc(O)c4)c4nc(c(-c5cccc(O)c5)c5ccc2[nH]5)CC4)C=C3)c1,36.9,
Cc1csc2c(N[C@@H](C)CN3CCN(S(=O)(=O)c4ccc(Cl)c(Cl)c4)CC3)ncnc12,7.29,
CN1CCN(C2=Nc3ccccc3Sc3ccc(Cl)cc32)CC1,29.6,
CNC(=O)c1cc2c(cn1)[nH]c1ccccc12,71.2,
O=C1C(Cl)=C(NCCN2CCOCC2)C(=O)c2ncccc21,-2.93,
COc1ccc(CC2NCCc3c2[nH]c2ccc(C)cc32)c(Cl)c1OC (centres undefined),-1.23,
O=C(c1c2ccccc2cc2ccccc12)N1CCC(N2CCC[C@@H](C(=O)N3CCOCC3)C2)CC1,16,
O=C(c1ccc(F)cc1)N1CCC[C@H](c2nc(-c3ccc(F)cc3)no2)C1,10.8,

Molecule,inhibition [1] [%],inhibition [2] [%]
COC(=O)N1CCN(Cc2cccc(NC(=O)Nc3ccc(C)nc3)c2F)CC1,57.5,
CCn1cc(C(=O)O)c(=O)c2ccc(-c3ccncc3)cc21,30.6,
NC(=O)C[C@H](N)C(=O)O,16.2,
[O-][S+](c1ccccc1)c1ccc2nnnn2n1 (centres undefined),-5.95,
O=C(CCCl)NCc1ccccc1,-3.62,
O=C(O)[C@H]1C[C@@H](CP(=O)(O)O)CCN1,7.25,
Cc1ccc(C(=O)Nc2cccc(C(F)(F)F)c2)cc1Nc1nc(-c2cccnc2)nc2c1cnn2C,17.5,
O=C1c2c(O)cccc2Cc2cccc(O)c21,3.84,
Cn1c(-c2ccccc2)nnc1S(C)(=O)=O,36,
COc1ccc(C2C(=O)c3ccccc3C2=O)cc1,98.2,
COc1cc(/C=C(\C#N)C(N)=O)cc(CSc2nc3ccccc3s2)c1O,17.9,
COC(=O)c1ccccc1O,25.3,
NCCCC(N)C(=O)O (centres undefined),-5.26,
"BISMUTH SUBCITRATE POTASSIUM, CHEMBL1201186",,16.3
NC(C(=O)O)c1cc(O)ccc1Cl (centres undefined),15.3,
CCN(c1cc(C#CCN2CCOCC2)cc(C(=O)NCc2c(C)cc(C)[nH]c2=O)c1C)[C@H]1CC[C@H](N(C)CCOC)CC1,-8.25,
O=c1c(O)c(-c2cc(O)c(O)c(O)c2)oc2cc(O)cc(O)c12,100,
C[C@H]1CC[C@H](n2c3cnccc3c3cnc(Nc4ccc5c(n4)CCN(C(=O)CO)C5)nc32)CC1,-9.6,
Cc1ccc(OCCSc2ncccn2)c(Br)c1,99.3,
N#Cc1cc(F)cc(-c2nc(-c3ccc(F)cn3)no2)c1,83.6,
Fc1ccc(CN2CCC(Nc3ccc(C(F)(F)F)nn3)CC2)cc1F,20.4,
CCCCCCNC(=O)n1cc(F)c(=O)[nH]c1=O,5.48,
Cc1ccc(NC2=CC(=O)c3sc(C)nc3C2=O)cc1,53.2,
CC(C)(O)c1coc(S(=O)(=O)NC(=O)Nc2c3c(cc4c2CCC4)CCC3)c1,-9.36,
CCNCCCNCCCCNCCCNCC,4.88,
CC(C)(C)NC(=O)[C@@H]1CN(Cc2cccnc2)CCN1C[C@@H](O)C[C@@H](Cc1ccccc1)C(=O)N[C@H]1c2ccccc2C[C@H]1O,1.38,

Molecule,inhibition [1] [%],inhibition [2] [%]
COc1ccc(Cc2nc(O)c3c(C)nc([C@@H](CCCc4ccccc4)[C@@H](C)O)n3n2)cc1OC,-9.71,
C[C@@H]1CN(Cc2ncccn2)C[C@H]1c1nc2c(cnn2C2CCOCC2)c(=O)[nH]1,-2.24,
"TEPRENONE, CHEMBL5314356",,27.9
CN(C)CCCN1c2ccccc2Sc2ccc(Cl)cc21,59.7,
CCc1cncnc1N1CCN(Cc2nc3cc(C(F)(F)F)ccc3[nH]2)CC1,2.81,
CC(C)(CCCCCCCCCCC(C)(C)CC(=O)O)CC(=O)O,-0.28,
O=C(O)c1cccc(-c2noc(-c3ccccc3F)n2)c1,105,
N#Cc1cc(CN2CCC(Nc3ncnc4sc(Cl)cc34)CC2)ccc1F,6.29,
CCOC(=O)Nc1ccc2c(c1)N(C(=O)CN(CC)CC)c1ccccc1CC2,18.9,
O=c1oc2ccccc2c(O)c1Cc1c(O)c2ccccc2oc1=O,-8.39,
Cc1cc(C(=O)Nc2nc3cccc(Cl)c3n2[C@@H]2CCCCN(C(=O)/C=C/CN(C)C)C2)ccn1,-3.32,
CNNCc1ccc(C(=O)NC(C)C)cc1,4.33,
CCc1cn([C@H]2C[C@H](O)[C@@H](CO)O2)c(=O)[nH]c1=O,-6.76,
C[C@H](NC(=O)CNC(=O)c1cccc(Cl)c1)c1ccccc1,21.1,
O=C1C(Cl)=C(N2CCOCC2)C(=O)N1c1ccc(Cl)c(Cl)c1,86,
COc1ccc(Nc2ncnc3ccc(OC)cc23)cc1,27.1,
Cc1nc(C#Cc2ccnc(Cl)c2)c(C)n1-c1ccc(F)cc1,5.29,
Nc1ccn([C@@H]2O[C@H](CO)[C@@H](O)C2(F)F)c(=O)n1,-4.87,
O=C(O)C(=O)Cc1c[nH]c2ccccc12,20.3,
CCc1nc2ccc(Cl)cn2c1C(=O)NCc1ccc(N2CCC(c3ccc(OC(F)(F)F)cc3)CC2)cc1,6.99,
Nc1ccc(C(=O)NCC(=O)O)cc1,6.74,
O=C1NC(=O)/C(=C/c2ccc(-c3ccc(F)cc3O)o2)S1,90.4,
CCNC(=O)[C@@H]1CCCN1C(=O)[C@H](CCCNC(=N)N)NC(=O)[C@H](CC(C)C)NC(=O)[C@@H](CC(C)C)NC(=O)[C@H](Cc1ccc(O)cc1)NC(=O)[C@H](CO)NC(=O)[C@H](Cc1c[nH]c2ccccc12)NC(=O)[C@H](Cc1c[nH]cn1)NC(=O)[C@@H]1CCC(=O)N1,33.6,
Sc1nc2ccccc2s1,52.6,
COc1cc(N2CCC(N3CCN(C)CC3)CC2)ccc1Nc1ncc(Cl)c(Nc2ccccc2S(=O)(=O)C(C)C)n1,17.9,
O=C(NC1CCC1)c1ccc(C#Cc2cccc(F)c2)nc1,53.6,
